# Assay results from PubChem BioAssay (Tox21).
# “And” between values parts separate entries of the source, which are not always exact repeats. Equal values may be shown once. Results filed as inconclusive are left out. Where a call stands in place of a potency, no number is given. Some structures have more than one record in an assay (separate samples or runs), and their calls can disagree. The source made the active and inactive calls. Unless noted, the call rests on the fitted dose curve; in most records, active means well fitted curve in the direction sought with a large enough effect in the repeat runs; inconclusive means weak or mixed curves; inactive means no such curve, though single readings can be large; an effect the other way counts as inactive or inconclusive.
# What was measured:
# [1] = qHTS assay to identify small molecule agonists of H2AX (AID 1224845; active means well fitted activation curve with a large enough effect in the signal ratio in the repeat runs, not every such curve was filed as active; the % refers to the signal ratio; further: potency means the concentration at half of the fitted maximal effect); details: CHO-K1 phospho-H2AX Ser139 HTRF, 3 h; series mostly up to 154 µM
# In short: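 Wild-type CHO-K1 cells plated overnight, then exposed 3 hr at 37C to compounds at 15 concentrations (0.76% DMSO). Lysed, then HTRF anti-pH2AX(S139)-cryptate/anti-H2AX-d2 detection after 24 hr at room temperature; emissions 665 and 620 nm.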
# [2] = qHTS assay to identify small molecule agonists of the hypoxia (HIF-1) signaling pathway (AID 1224846; active means well fitted activation curve with a large enough effect in the signal ratio in the repeat runs, not every such curve was filed as active; the % refers to the signal ratio); details: HRE-bla ME-180 cells, beta-lactamase ratio, 17 h; series mostly up to 76.8 µM
# In short: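 Measured by blue/green FRET after loading CCF4-AM: beta-lactamase expressed from a hypoxia response element in ME-180 cells. Test agents were delivered in DMSO and left 17 hrs; cells had been plated 5 hrs earlier in low-serum (0.5% dialyzed FBS) medium.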
# [3] = qHTS assay to identify small molecule agonists of H2AX - cell viability counter screen (AID 1224847; calls by dose curve; further: nearly all actives have a fitted effect of over 30% in size; further: potency means the concentration at half of the fitted maximal effect); details: CHO-K1 viability, CellTiter-Glo luminescence, 3 h; series mostly up to 154 µM
# In short: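 After overnight plating of 1000 CHO-K1 cells per well, a 15-concentration compound series was applied for 3 hr at 37C. Luminescence from CellTiter-Glo, read following 30 min at room temperature, reflected cell viability.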
# [4] = qHTS assay to identify small molecule antagonists of the estrogen related receptor (ERR) signaling pathway from Tox21 library (AID 1224848); details: ERR reporter cell line, luciferase antagonist mode, 18 h; series mostly up to 92.4 µM; further: nearly all actives have a fitted effect of over 50% in size; further: potency means the concentration at half of the fitted maximal effect
# In short: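 Cells: ERR line, 2,000/well; 6 h preincubation 37 C/5% CO2. Cpd in DMSO via pin tool; 18 h, 37 C. ONE-Glo, 30 min RT, luminescence.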
# [5] = qHTS assay to identify small molecule agonists of the estrogen related receptor (ERR) signaling pathway from Tox21 library (AID 1224849; calls by dose curve; further: nearly all actives have a fitted effect of over 15% in size); details: ERR reporter cell line, ONE-Glo luciferase, 18 h
# In short: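 We plated ERR reporter cells, waited 6 h, added compounds in DMSO by pin tool and incubated them 18 h at 37 C. ONE-Glo was then added and luminescence read after 30 min.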
# [6] = qHTS RealTime-Glo MT Cell Viability Assay in HepG2 cells - 24 hour (AID 1224867); details: RealTime-Glo luminescence; series mostly up to 76.8 µM; further: nearly all actives have a fitted effect of over 50% in size
# In short: (§1)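 Cells + NanoLuc/prosubstrate dispensed (600 cells/well) → 5 h at 37 C/5% CO2 → compounds in DMSO transferred → 40 h incubation at 37 C, luminescence read at 0, 8, 16, 24, 32, 40 h.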
# [7] = qHTS RealTime-Glo MT Cell Viability Assay in HEK293 cells - 32 hour (AID 1224868); details: RealTime-Glo luminescence; series mostly up to 76.8 µM; further: nearly all actives have a fitted effect of over 50% in size; further: potency means the concentration at half of the fitted maximal effect
# In short: (§2)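 Tox21 10K qHTS, HEK293, 600 cells/well, RealTime-Glo reagent co-dispensed with cells; 5 h preincubation, compound by pintool, 37 C, luminescence at 0–40 h.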
# [8] = A CellTox Green Cytotoxicity Assay to monitor cytotoxicity in HEK293 cells - 0 hour (AID 1224869); details: CellTox Green fluorescence; series mostly up to 76.8 µM; further: nearly all actives have a fitted effect of over 50% in size
# In short: (§3)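 Each value comes from one timepoint of a single continuous run in which HEK293 cells with CellTox Green were exposed to compound for up to 40 h at 37 C, dye fluorescence rising with cell death.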
# [9] = qHTS RealTime-Glo MT Cell Viability Assay in HepG2 cells - 40 hour (AID 1224870); details: RealTime-Glo luminescence; series mostly up to 76.8 µM; further: nearly all actives have a fitted effect of over 50% in size; further: potency means the concentration at half of the fitted maximal effect
# In short: (§4)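 HepG2 cells mixed with RealTime-Glo MT reagents (NanoLuc plus cell-permeant prosubstrate) were seeded at 600 cells/well, incubated 5 h at 37 C/5% CO2, then pinned with compounds in DMSO; nonlytic luminescence tracked viability during 40 h treatment.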
# [10] = A CellTox Green Cytotoxicity Assay to monitor cytotoxicity in HEK293 cells - 40 hour (AID 1224871); details: CellTox Green fluorescence; series mostly up to 76.8 µM; further: nearly all actives have a fitted effect of over 45% in size; further: potency means the concentration at half of the fitted maximal effect
# In short: as §3
# [11] = qHTS RealTime-Glo MT Cell Viability Assay in HEK293 cells - 16 hour (AID 1224872); details: RealTime-Glo luminescence; series mostly up to 76.8 µM; further: nearly all actives have a fitted effect of over 50% in size; further: potency means the concentration at half of the fitted maximal effect
# In short: as §2
# [12] = qHTS RealTime-Glo MT Cell Viability Assay in HepG2 cells - 8 hour (AID 1224873); details: RealTime-Glo luminescence; series mostly up to 76.8 µM; further: nearly all actives have a fitted effect of over 55% in size
# In short: as §4
# [13] = qHTS RealTime-Glo MT Cell Viability Assay in HEK293 cells - 40 hour (AID 1224874); details: RealTime-Glo luminescence; max response: stronger effect = lower value; further: nearly all actives have a fitted effect of over 50% in size; further: potency means the concentration at half of the fitted maximal effect
# In short: (§5)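 qHTS format; HEK293 cells with NanoLuc/prosubstrate reagent, 37 C/5% CO2 for 5 h pre-dosing; compounds 23 nL in DMSO; luminescence at each time point reflects viable cells.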
# [14] = A CellTox Green Cytotoxicity Assay to monitor cytotoxicity in HEK293 cells - 24 hour (AID 1224875); details: CellTox Green fluorescence; series mostly up to 76.8 µM; further: nearly all actives have a fitted effect of over 45% in size; further: potency means the concentration at half of the fitted maximal effect
# In short: as §3
# [15] = A CellTox Green Cytotoxicity Assay to monitor cytotoxicity in HepG2 cells - 16 hour (AID 1224876); details: CellTox Green fluorescence; series mostly up to 76.8 µM; further: nearly all actives have a fitted effect of over 45% in size; further: potency means the concentration at half of the fitted maximal effect
# In short: (§6)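 Continuous culture of HepG2 cells with a membrane-impermeant DNA dye; rising fluorescence marks dead cells. Compound exposure lasted up to 40 h at 37 C, with reads every 8 h from 0 h.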
# [16] = A CellTox Green Cytotoxicity Assay to monitor cytotoxicity in HepG2 cells - 24 hour (AID 1224878); details: CellTox Green fluorescence; series mostly up to 76.8 µM; further: nearly all actives have a fitted effect of over 45% in size; further: potency means the concentration at half of the fitted maximal effect
# In short: as §6
# [17] = A CellTox Green Cytotoxicity Assay to monitor cytotoxicity in HepG2 cells - 40 hour (AID 1224879); details: CellTox Green fluorescence; series mostly up to 76.8 µM; further: nearly all actives have a fitted effect of over 40% in size; further: potency means the concentration at half of the fitted maximal effect
# In short: as §6
# [18] = qHTS RealTime-Glo MT Cell Viability Assay in HEK293 cells - 0 hour (AID 1224880); details: RealTime-Glo luminescence; series mostly up to 76.8 µM
# In short: as §5
# [19] = A CellTox Green Cytotoxicity Assay to monitor cytotoxicity in HEK293 cells - 32 hour (AID 1224881); details: CellTox Green fluorescence; series mostly up to 76.8 µM; further: nearly all actives have a fitted effect of over 40% in size; further: potency means the concentration at half of the fitted maximal effect
# In short: as §3
# [20] = qHTS RealTime-Glo MT Cell Viability Assay in HepG2 cells - 32 hour (AID 1224877); details: RealTime-Glo luminescence; series mostly up to 76.8 µM; further: nearly all actives have a fitted effect of over 55% in size; further: potency means the concentration at half of the fitted maximal effect
# In short: as §1
smiles,measurement,setting,value
CCCCN(CCO)CCCC,Potency,[1],inactive
same,Potency,[2],inactive
same,Potency,[3],inactive
same,Potency,[4],inactive
same,"activity change, positive = activation",[5]; at 92.4 µM (top of the series),1.42% (inactive)
same,Potency,[6],inactive
same,Potency,[7],inactive
same,Potency,[8],inactive
same,Potency,[9],inactive
same,Potency,[10],inactive
same,Potency,[11],inactive
same,Potency,[12],inactive
same,max response,[13],2.9% (inactive)
same,Potency,[14],inactive
same,Potency,[15],inactive
same,Potency,[16],inactive
same,Potency,[17],inactive
same,Potency,[18],inactive
same,Potency,[19],inactive
O=Cc1ccc(Cl)cc1,Potency,[1],inactive
same,Potency,[2],inactive
same,Potency,[3],inactive
same,Potency,[4],inactive
same,Potency,[6],inactive
same,Potency,[7],inactive
same,Potency,[8],inactive
same,Potency,[9],inactive
same,Potency,[10],inactive
same,Potency,[11],inactive
same,Potency,[12],inactive
same,max response,[13],-1.8% (inactive)
same,Potency,[14],inactive
same,Potency,[15],inactive
same,Potency,[16],inactive
same,Potency,[17],inactive
same,Potency,[18],inactive
same,Potency,[19],inactive
CCOc1ccc2c(c1)C(C)=CC(C)(C)N2,Potency,[1],inactive
same,Potency,[3],inactive
same,Potency,[4],inactive
same,"activity change, positive = activation",[5]; at 92.4 µM (top of the series),1.57% (inactive) and 2.85% (inactive)
same,Potency,[6],inactive
same,Potency,[7],inactive
same,Potency,[8],inactive
same,Potency,[9],inactive
same,Potency,[10],inactive
same,Potency,[11],inactive
same,Potency,[12],inactive
same,max response,[13],-10.3% (inactive) and 3.02% (inactive)
same,Potency,[14],inactive
same,Potency,[15],inactive
same,Potency,[16],inactive
same,Potency,[18],inactive
same,Potency,[19],inactive
CC(C)(c1ccccc1)c1ccc(Nc2ccc(C(C)(C)c3ccccc3)cc2)cc1,Potency,[1],inactive
same,Potency,[3],inactive
same,Potency,[4],15.3 µM (active) and inactive
same,"activity change, positive = activation",[5]; at 92.4 µM (top of the series),-43.2% (inactive) and -18.6% (inactive)
same,Potency,[6],inactive
same,Potency,[7],inactive
same,Potency,[8],inactive
same,Potency,[9],inactive
same,Potency,[10],inactive
same,Potency,[11],inactive
same,max response,[13],-27.1% (inactive) and -13.6% (inactive)
same,Potency,[14],inactive
same,Potency,[15],inactive
same,Potency,[16],inactive
same,Potency,[18],inactive
same,Potency,[19],inactive
Cc1cc(Cc2cc(C)cc(C(C)(C)C)c2O)c(O)c(C(C)(C)C)c1,Potency,[1],56.9 µM (active) and 45 µM (active)
same,Potency,[3],40.3 µM (active) and 31.8 µM (active)
same,Potency,[4],27.4 µM (active) and 30.6 µM (active)
same,"activity change, positive = activation",[5]; at 92.4 µM (top of the series),-73.5% (inactive) and -62.7% (inactive)
same,Potency,[7],9.82 µM (active) and 15.5 µM (active)
same,Potency,[8],inactive
same,Potency,[9],55.2 µM (active) and 49 µM (active)
same,Potency,[10],43.9 µM (active) and 43.6 µM (active)
same,Potency,[11],15.6 µM (active) and 17.4 µM (active)
same,Potency,[13],8.75 µM (active) and 15.5 µM (active)
same,Potency,[14],43.9 µM (active) and 43.6 µM (active)
same,Potency,[15],39.1 µM (active) and 38.9 µM (active)
same,Potency,[20],49.2 µM (active) and 49 µM (active)
same,Potency,[16],43.9 µM (active) and 43.6 µM (active)
same,Potency,[17],49.2 µM (active) and 43.6 µM (active)
same,Potency,[18],inactive
same,Potency,[19],49.2 µM (active) and 43.6 µM (active)
CNC1(C)C2CCC(C2)C1(C)C (stereo not drawn),Potency,[1],inactive
same,Potency,[3],inactive
same,Potency,[4],inactive
same,"activity change, positive = activation",[5]; at 42.5 µM (top of the series),0.179% (inactive)
same,Potency,[6],inactive
same,Potency,[8],inactive
same,Potency,[9],inactive
same,Potency,[10],inactive
same,Potency,[11],inactive
same,Potency,[12],inactive
same,max response,[13],-3.74% (inactive)
same,Potency,[14],inactive
same,Potency,[20],inactive
same,Potency,[18],inactive
same,Potency,[19],inactive
COc1nc(C)nc(Cl)c1NC1=NCCN1,Potency,[1],inactive
same,Potency,[3],inactive
same,Potency,[6],inactive
same,Potency,[8],inactive
same,Potency,[9],inactive
same,Potency,[10],inactive
same,Potency,[11],inactive
same,Potency,[12],inactive
same,max response,[13],2.57% (inactive)
same,Potency,[14],inactive
same,Potency,[15],inactive
same,Potency,[16],inactive
same,Potency,[18],inactive
same,Potency,[19],inactive
c1ccc2c(c1)CCCC2C1=NCCN1 (stereo not drawn),Potency,[1],inactive
same,Potency,[3],inactive
same,Potency,[6],inactive
same,Potency,[8],inactive
same,Potency,[9],inactive
same,Potency,[10],inactive
same,Potency,[11],inactive
same,Potency,[12],inactive
same,max response,[13],3.27% (inactive)
same,Potency,[14],inactive
same,Potency,[15],inactive
same,Potency,[20],inactive
same,Potency,[16],inactive
same,Potency,[17],inactive
same,Potency,[18],inactive
same,Potency,[19],inactive
O=C(OCc1ccccc1)c1ccc(O)cc1,Potency,[1],inactive
same,Potency,[2],inactive
same,Potency,[3],inactive
same,Potency,[8],inactive
same,Potency,[9],inactive
same,Potency,[10],inactive
same,Potency,[11],inactive
same,max response,[13],-24.2% (inactive)
same,Potency,[14],inactive
same,Potency,[15],inactive
same,Potency,[20],inactive
same,Potency,[16],inactive
same,Potency,[17],49 µM (active) and inactive
same,Potency,[18],inactive
same,Potency,[19],inactive
Oc1ccc(Cl)cc1Cc1cc(Cl)ccc1O,Potency,[1],inactive
same,Potency,[3],51.4 µM (active) and 31.8 µM (active)
same,Potency,[7],19.8 µM (active) and 49 µM (active)
same,Potency,[8],inactive
same,Potency,[9],49.9 µM (active)
same,Potency,[10],inactive
same,Potency,[11],22.3 µM (active)
same,Potency,[12],inactive
same,Potency,[13],17.7 µM (active) and 43.6 µM (active) and 16.9 µM (active)
same,Potency,[14],inactive
same,Potency,[15],inactive
same,Potency,[20],49.9 µM (active)
same,Potency,[16],inactive
same,Potency,[17],inactive
same,Potency,[18],inactive
same,Potency,[19],inactive
CCCCCC(=O)O[C@]1(C(C)=O)CC[C@H]2[C@@H]3CCC4=CC(=O)CC[C@]4(C)[C@H]3CC[C@@]21C,Potency,[1],inactive
same,Potency,[3],31.6 µM (active)
same,Potency,[4],24.2 µM (active) and 7.5 µM (active)
same,Potency,[6],inactive
same,Potency,[7],24.4 µM (active)
same,Potency,[8],inactive
same,Potency,[9],inactive
same,Potency,[10],inactive
same,Potency,[13],24.4 µM (active)
same,Potency,[14],inactive
same,Potency,[15],inactive
same,Potency,[16],inactive
same,Potency,[17],inactive
same,Potency,[18],inactive
same,Potency,[19],inactive
